HTR5A inv ag: counter-screen for OPRM1-OPRD1 inverse agonists: human HTR5A inverse agonism | P47898 | HTR5A cell line, luminescence | inhibition, % at 9.3 µM | 340,000 tested, 0.083% active; in the data active means inhibition mostly above about 23%, no sharp cut-off; inactive means mostly below about 18%
OPRM1-OPRD1 inv: inverse agonists of human mu-delta opioid receptor heterodimerization; P35372+P41143; cell-based MOR-DOR heterodimer luminescence, inverse agonism; inhibition, % at 9.3 µM; 340,000 tested, 0.21% active; AID 504357; in the data active means inhibition above about 22%, passing the limit was not always enough
MOR-DOR ag-1: OPRM1-OPRD1 heterodimerization agonism | cells, luminescence | activation, % at 9.3 µM | 340,000 tested, 0.3% active
HTR5A ag: activates human HTR5A in OPRM1-OPRD1 agonist counter-screen. activation, % at 9.3 µM. P47898. HTR5A agonist assay, luminescence, cell-based. 340,000 tested, 0.61% active; in the data active means activation mostly above about 9.5%, no sharp cut-off; inactive means mostly below about 7.6%
MOR-DOR ag-2: opioid heterodimer agonism, HTR5A counter-screen; activation, % at 9.3 µM; shares compounds with HTR5A ag; U2OS counter-screen cells, complementation luminescence, 3 h; 800 tested, 13% active
HTR5A ag conf: HTR5A (human) agonism, confirmation; shares compounds with HTR5A ag; HTR5A agonist cell assay, luminescence; activation, % at 9.3 µM; 800 tested, 17% active; AID 504915; in the data active means activation above about 17%
Each line names hits and unclear results; the compound was inactive in the other large screens (follow-up assays come after a bar, where shown). Compounds with a hit are over-represented: about 1.1% of the library has one in this group of screens. Unless noted, no stated cut-off is given here; in the data, active means activation above about 18%; inactive means the rest.

CCCCC/C(=N/O)c1c(C)[nH]c2ccccc12	HTR5A ag 15 | MOR-DOR ag-2 inactive | HTR5A ag conf inactive
C=CCn1c(O)c(/C(C)=N/N2CCCCC2)c(=O)[nH]c1=O	HTR5A ag 20 | MOR-DOR ag-2 inactive | HTR5A ag conf inactive
Cc1cc(OCC(=O)N2CCC(C(=O)O)CC2)c2c3c(c(=O)oc2c1)CCCC3	none
CCC1C(c2ccccc2)NC(c2ccccc2)CC1(O)c1ccc(F)cc1 (stereo not given)	HTR5A ag 17 | MOR-DOR ag-2 inactive | HTR5A ag conf inactive
COP(=O)(Cc1ccc(C#N)o1)OC	HTR5A ag 15 | MOR-DOR ag-2 inactive | HTR5A ag conf inactive
COc1ccc(-c2[nH]ncc2CNC(C)Cc2cccc(C)n2)cc1F (stereo not given)	none
CC[n+]1c(-c2ccccc2)c2cc(N)ccc2c2ccc(N)cc21	none
COc1cc(CNCCc2c[nH]c3ccccc23)cc(OC)c1	HTR5A ag 15 | MOR-DOR ag-2 369 | HTR5A ag conf inactive
Fc1ccccc1CNCCc1c[nH]c2ccccc12	HTR5A ag 25 | MOR-DOR ag-2 inactive | HTR5A ag conf 39
Cc1cc(O)c2c3c(c(=O)oc2c1)CCC(C)C3 (stereo not given)	none
Clc1cc(I)cc(Cl)c1NC1=NCCN1	HTR5A ag 43 | MOR-DOR ag-2 inactive | HTR5A ag conf inactive
COc1ccc(CNC(=O)/C=C/c2ccc3[nH]cc(CCN(C)C)c3c2)cc1	none
c1ccc(-n2ccnc2)cc1	none

Screens as filed in PubChem.
